Screening data deposited in PubChem by National Center for Advancing Translational Sciences (NCATS).
HP1b binding inh = inhibitors of HP1-beta chromodomain binding to methylated histone tails; AID 540317; AlphaScreen HP1-beta / biotin-H3K9me3 peptide binding; P83916; actives 0.56% (n = 390,000); Potency, µM (top dose mostly 114 µM), inactives show at the top dose activity change, negative = inhibition, hits mostly inhibitors; note: nearly all actives have a fitted effect of over 70% in size
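Compound inhibition of the preformed complex between 50 nM HP1-beta and 50 nM biotinylated H3K9me3 peptide was read by AlphaScreen. Buffer was PBS pH 7.4 with 0.01% Tween-20. Incubations ran 30 min at room temperature, with 10 ug/mL donor/acceptor beads.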
JMJD2A Tudor inh = blocks the human JMJD2A Tudor domain | Potency, µM (top dose mostly 114 µM), without a hit: at the highest dose activity change, negative = inhibition, most hits filed as inhibitors | AlphaScreen JMJD2A-Tudor / H3K4me3 peptide binding | actives 4.4% (n = 390,000) | AID 504339 | O75164; note: % is set by controls: 0 for no effect and ±100 for the full control effect; nearly all actives have a fitted effect of over 50% in size
G9a block = blocks human histone lysine methyltransferase G9a. actives 8.8% (n = 350,000). Potency, µM (doses to about 102 µM), for inactives: top-dose activity, negative = inhibition, hits mostly inhibitors. Q96KQ7. G9a H3K9 monomethylation, AlphaScreen, 2 h; note: % is set by controls: 0 for no effect and ±100 for the full control effect; nearly all actives have a fitted effect of over 75% in size
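AlphaScreen read-out: biotin-H3K9 peptide (500 nM) methylation by 20 nM enzyme with 20 uM SAM, 2 h at room temperature after 15 min compound preincubation; anti-monomethyl H3K9 antibody plus donor/acceptor beads, 10 min dark.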
BAZ2B block = blocks human BAZ2B; Q9UIF8; AlphaScreen BAZ2B-H3K14Ac peptide displacement; Potency, µM (highest dose often 114 µM), without a hit: at the highest dose activity change, negative = inhibition, most hits filed as inhibitors; actives 4.4% (n = 360,000); AID 504333; note: % is set by controls: 0 for no effect and ±100 for the full control effect; nearly all actives have a fitted effect of over 60% in size
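Inhibition is scored as reduced AlphaScreen emission. The BAZ2B/b-H3(5-23)K14Ac complex (50 nM each) in PBS pH 7.4, 0.01% Tween-20 meets compound (up to 110 uM) for 30 min at RT before bead addition.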
L3MBTL1 block = blocks human L3MBTL1. Q9Y468. AlphaScreen L3MBTL1–H3K9me1 peptide binding. Potency, µM (highest dose often 57.1 µM), inactives show top-dose activity, negative = inhibition, hits mostly inhibitors. actives 0.66% (n = 230,000). AID 485360; note: % is set by controls: 0 for no effect and ±100 for the full control effect; nearly all actives have a fitted effect of over 60% in size
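First, the protein-peptide complex forms for 30 min at room temperature (L3MBTL1 50 nM, biotinylated H3K9me1 peptide 75 nM). Next, compounds are pin-transferred and incubated 30 min. Finally, AlphaScreen beads are added and read after 30 min.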
* marks the source's active call; other numbers are inactive results; ? = inconclusive; nt = not tested or not shown; [ ] = dose if it differs, or a comment. This is a sample that favours compounds with a hit; in the whole collection about 11% have one here. Calls come from the whole dose curve; as a rule, active = well fitted inhibition curve with a large enough effect; inconclusive = small, poorly fitted or top-dose-only effect; inactive = no such curve, though single readings can be large or run the other way. Potency is the fitted concentration of half-maximal effect.

SMILES	HP1b binding inh	JMJD2A Tudor inh	G9a block	BAZ2B block	L3MBTL1 block
COc1ccc(N2CCN(C(=O)c3oc4ccccc4c3NC(=O)Cc3ccc(OC)c(OC)c3)CC2)cc1	4.4%	?	28.2µM*	?	nt
O=C(CCN1CCCCCC1)Nc1ccccc1F	23.5%	-6.0%	nt	nt	nt
Cc1ccc(C2=NN(CC(=O)O)C(=O)CC2)cc1	2.4%	-17.5%	44.7µM*	-2.6%	nt
O=C(CC(Sc1ccc(Br)cc1)C(=O)O)c1ccc(Br)cc1 (centres undefined)	nt	nt	25.1µM*	1.3%	nt
ClCC1NCC(c2ccccc2Cl)c2c1[nH]c1ccccc21 (centres undefined)	10.4%	?	?	44.7µM*	nt
CS(=O)(=O)c1ccc(-c2nnc(NC(=O)c3ccc(S(=O)(=O)N4CCCC4)cc3)o2)cc1	43.3%	-25.3%	5.7%[2.33 µM]	?	6.7%
O=C(CN1C(=O)C2(SCC(=O)N2c2cccc(Cl)c2)c2ccccc21)NCCc1ccccc1 (centres undefined)	35.1%	-23.0%	-21.1%[59 µM]	5.1%[57.1 µM]	nt
CC1=Nc2cc([N+](=O)[O-])ccc2NC(C)(C)C1	-7.3%	?	31.6µM*	?	-6.0%
COc1cc(Cl)c(C)cc1NC(=O)C1CCCN(c2ncnc3onc(-c4ccc(F)cc4)c23)C1 (centres undefined)	34.2%	-8.7%	-8.0%[59 µM]	8.3%[57.1 µM]	nt
Cc1nn(C)cc1CN(C)C(=O)c1ccc(OC2CCN(Cc3ccccn3)CC2)cc1	29.4%	56.2µM*	?	?	nt
CC(C)CC(NS(=O)(=O)OCC(Cl)(Cl)Cl)c1ccccc1 (centres undefined)	-8.7%	39.8µM*	-16.1%	4.3%	16.2%
CCCN(CCC)CC(O)Cn1cc(/C=C/C(=O)c2ccc(OC)cc2)c2ccccc21 (centres undefined)	-19.3%	44.7µM*	-45.2%[59 µM]	?	nt
O=[N+]([O-])c1ccccc1/C=N\N1CCN(c2ccccc2)CC1	?	39.8µM*	10µM*	17.8µM*	?
COc1ccccc1CNc1nc(=S)[nH]c2cc(OC)c(OC)cc12	37.2%	-31.5%	79.4µM*	-10.4%	nt
CCN(Cc1ccccc1)C(=O)C1CCN(C/C(C)=C/c2ccccc2)CC1	-24.3%	15.8µM*	35.5µM*	?	-1.6%
CC(NC(=O)C(=O)N1CCCCC1)C(c1cccs1)N1CCN(c2ccccc2)CC1 (centres undefined)	22.6%	-28.6%	?	-37.4%	nt
COc1ccc(N2CCC(CNC(=S)Nc3c(C)cc(C)cc3C)C2)cc1 (centres undefined)	7.08µM*	35.5µM*	?	20µM*	nt
COc1ccc(Br)cc1CNC(=O)c1cnc2sc(N3CCCCCC3)nn2c1=O	-27.2%	-23.7%	-1.5%[59 µM]	-9.4%	nt
CC(=O)OC1[C@H](Oc2c(O)c(C)c3c4c2[C@@H](C)CC[C@@H]4[C@@H](C)C[C@@H]3C=C(C)C)OC[C@@H](O)[C@@H]1O (some centres undefined)	-9.4%	?	nt	nt	-4.3%
COc1ccc(S(=O)(=O)/N=C2/NC(=O)/C(=C\c3cc(OC)c(OC)cc3[N+](=O)[O-])S2)cc1	-5.7%	-32.4%	-45.4%[59 µM]	?	nt
CCOC(=O)c1c(C)[nH]c(CCC(=O)Nc2c(C)cccc2CC)c1C	9.7%[57 µM]	-13.6%	9.9%[59 µM]	0.5%	nt
CCOc1ccc(OCC)c(NC(=O)C(NS(=O)(=O)c2ccc(Br)s2)c2ccccc2)c1 (centres undefined)	24.5%	-9.2%	-6.5%[59 µM]	-21.9%	nt
CC1(C)CC(=O)C2=C(C1)Nc1cc3c(cc1C2c1ccc(F)cc1)OCO3 (centres undefined)	22.6%	-29.3%	nt	?	-1.3%
CSc1ccc(C(=S)N2CCN(Cc3ccccc3)CC2)cc1	-35.6%	?	31.6µM*	?	nt
N#C/C(=C\c1ccc(O)cc1)c1nc2ccccc2o1	-10.5%	-34.9%	?	-29.9%	-26.2%
CC1=NN(C(N)=S)C(=O)C1N=Nc1cccc(Cl)c1C (centres undefined)	?	50.1µM*	nt	44.7µM*	-6.8%
CC(C)c1ccc(NC(=O)C2CCN(S(=O)(=O)c3cccc4nonc34)CC2)cc1	4.3%	-16.7%	-3.7%[59 µM]	4.7%	nt
COc1ccc(CCn2c(=N)c(C(=O)NC3CCCCC3)cc3c(=O)n4ccccc4nc32)cc1	30.0%	8.2%	3.5%[0.0925 µM]	-17.2%	nt
CCCN(C(=O)c1cc2c(s1)-c1ccccc1SC2)c1ccccc1F	125.5%	85.9%	108.1%[59 µM]	63.0%	nt
Cc1ccnc(SCC(=O)c2ccc(Br)cc2)c1C#N	36.9%	?	50.1µM*	16.4%	26.2%
